Compound activity deposited in PubChem by The Scripps Research Institute Molecular Screening Center.
KLK7 zymogen act = proKLK7 zymogen activators, primary screen, biochemical, fluorescence intensity | purified proKLK7, EDANS-DABCYL substrate fluorescence; 100% is mature enzyme control, 0% vehicle | actives 0.9% (n = 370,000) | activation, % at 7 µM | Kallikrein-7 (Homo sapiens), P49862;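 active = activation above the mean of all tested compounds plus 3 SD, computed per campaign excluding outliers beyond control limits, cut at about 13% in these data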
ADAM10 inh = human ADAM10 inhibitors, primary screen, biochemical, QFRET, HTS; Disintegrin and metalloproteinase domain-containing protein 10 (Homo sapiens), O14672; recombinant ADAM10, EDANS/DABCYL FRET peptide cleavage, 3 h; inhibition, % at 7 µM; actives 0.62% (n = 370,000); AID 720582, 2013;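 active = inhibition above a per-campaign cutoff equal to the mean of compounds falling between control-based bounds plus 3 SD, cut at about 20% in these data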;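 also: 0% = DMSO wells while the 100% control is not disclosed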
PLC-gamma1 inh = PLC-gamma1 enzyme inhibitors, primary screen, biochemical, fluorescence, purified enzyme | 1-phosphatidylinositol 4,5-bisphosphate phosphodiesterase gamma-1 (Homo sapiens), P19174 | fluorogenic substrate | inhibition, % at 12.2 µM | actives 0.84% (n = 370,000); in the data active = inhibition above about 9.5%
PLCb3 inh = human PLC-beta3 inhibitors, primary screen, biochemical, fluorescence. inhibition, % at 12.2 µM. 1-phosphatidylinositol 4,5-bisphosphate phosphodiesterase beta-3 (Homo sapiens), Q01970. actives 0.18% (n = 370,000). Purified PLC-beta3, fluorogenic substrate; in the data active = inhibition above about 11%;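 also: 0% = median of compound wells on plate and 100% = full blocker control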
ADAM17 inh = ADAM17 inhibitors, primary screen, biochemical, QFRET; Disintegrin and metalloproteinase domain-containing protein 17 (Homo sapiens), P78536; actives 0.83% (n = 370,000); recombinant ADAM17, EDANS/DABCYL FRET peptide cleavage; inhibition, % at 6.95 µM;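 active = inhibition above the mean of compounds lying between control limits plus 3 SD, set per campaign, cut at about 8.5% in these data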;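 also: 0% = DMSO-only wells as the low control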
KLK7 act conf = proKLK7 zymogen activators, confirmation, biochemical, fluorescence intensity, triplicate; shares compounds with KLK7 zymogen act; purified proKLK7, EDANS-DABCYL substrate fluorescence; scaled: vehicle 0, mature enzyme 100; activation, % at 7 µM; actives 68% (n = 3,200);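 active = activation, as change over the incubation, above the mean of all tested compounds plus 3 SD, cut at about 13% in these data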
EDANS interfere = EDANS-DABCYL substrate optical interference, artefact control for kallikrein-7 zymogen activator project, biochemical, fluorescence intensity, high throughput. activation, % at 7 µM. no enzyme, 4 h; solvent 0%, active enzyme control 100%. actives 80% (n = 3,200). shares compounds with KLK7 zymogen act;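 active = activation above the all-compound mean plus 3 SD, ignoring values outside control-based bounds, cut at about 4.8% in these data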;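 also: value is the 4 h activation minus the activation read at time zero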
EDANS interf = EDANS fluorescence interference in dose response, no enzyme; shares compounds with KLK7 zymogen act; EDANS-DABCYL peptide fluorescence interference; EC50, µM; actives 20% (n = 250); AID 720493;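 active = compounds that raise the fluorescence signal in this interference counterscreen, with EC50 at or below 10 µM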;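 also: intact quenched peptide substrate alone read at 355 nm excitation and 520 nm emission; signal is fluorescence gain from T0 to T4 after four hours at room temperature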
Numbers without * were called inactive; i = inactive; · = not tested or not shown. Hits are enriched below; roughly 2.9% of the tested compounds scored in any of these assays.

SMILES | KLK7 zymogen act | ADAM10 inh | PLC-gamma1 inh | PLCb3 inh | ADAM17 inh | KLK7 act conf | EDANS interfere | others
Cc1ccc(Nc2cc(C)nc3ncnn23)c(Cl)c1 | 0.1 | -10.5 | 2.0 | -0.9 | -0.5 | · | ·
CCC(C)NC(=O)c1cc2c(=O)n3cccc(C)c3nc2s1 (stereo not drawn) | 20.2* | i | -484.7 | i | i | 18.2* | -2.9 | EDANS interf=>69.6
O=C(NCc1ccc(F)c(F)c1)C1CCCN(c2nc3ccccc3o2)C1 (stereo not drawn) | 0.1 | -4.6 | 4.1 | -5.7 | -0.9 | · | ·
CN1C(=O)c2cc(NC(=O)C3CC3)ccc2OC[C@H]2O[C@@H](CC(=O)NC3CCC3)CC[C@@H]21 | 0.0 | 1.1 | 3.9 | 2.4 | -10.1 | · | ·
COc1ccc(S(=O)(=O)N(C)C[C@H]2OCCCC[C@@H](C)Oc3ccc(NC(=O)CCC(F)(F)F)cc3C(=O)N([C@H](C)CO)C[C@@H]2C)cc1 | -0.5 | -0.9 | 1.4 | 6.5 | -1.3 | · | ·
CNC(=O)c1cc2c(cn1)[nH]c1ccccc12 | 32.5* | -483.5 | -101.5 | -157.3 | -161.2 | 6.8 | 4.4*
COC(=O)[C@]1(C#N)CC(=O)N(C)[C@@H]1c1ccccc1 | -0.3 | 0.8 | 8.7 | 0.1 | 3.3 | · | ·
COc1ccc(Oc2coc3c(CN4CCOCC4)c(O)ccc3c2=O)cc1 | 29.5* | -280.1 | -330.0 | -353.4 | -83.1 | 12.3 | 15.1*
Cn1c(=O)c(Nc2ccc(Cl)cc2)c2c3c(cccc31)C(=O)c1ccccc1-2 | -1.1 | 2.2 | -78.2 | -109.4 | -1.2 | · | ·
O=C(Nc1ccccc1)c1cc(N2CCOCC2)nc2ccccc12 | 12.5 | -136.4 | -304.9 | -360.0 | -39.3 | · | ·
CC(C)CN(CC(C)C)C(=O)c1cc2c(=O)n3ccccc3nc2s1 | 22* | i | -477 | i | -325 | -78 | -69
CCC(C)NC(=O)c1cc2cc3ccc(OC)cc3nc2s1 (stereo not drawn) | 30* | i | -312 | -344 | i | 3 | 5.7*
Cc1cccc(C(=O)OC(C)CN2CCOCC2)c1 (stereo not drawn) | -0.9 | -4.8 | -0.5 | -0.8 | -5.6 | · | ·
Cc1cc(S(=O)(=O)N2CCCC(N(C)CCc3ccccn3)C2)c(C)s1 (stereo not drawn) | -0.8 | -10.0 | -8.8 | -14.8 | -4.0 | · | ·
CCc1cc2c(COC(=O)CCNS(=O)(=O)c3cccc(C(F)(F)F)c3)cc(=O)oc2cc1O | 48.0* | i | i | i | -485.8 | 55.9* | 56.6*
COCCn1c2nc(=O)n(-c3ccccc3)c(=O)c-2nc2ccccc21 | 49.2* | -115.4 | i | i | -28.8 | 39.8* | 44.5*
c1coc(-c2nc3nc4ccccc4nc3n2CC2CCCO2)c1 (stereo not drawn) | 21.6* | i | -267.9 | -367.2 | i | 8.3 | 13.3*
CCOC(=O)C1CCN(S(=O)(=O)c2ccccc2)CC1 | -0.1 | 5.3 | 3.7 | -3.4 | 2.6 | · | ·
CC(C)C[C@H]1COc2cccc(N3CCCC3)c2S(=O)(=O)N1C | 0.6 | -9.2 | -4.5 | -6.8 | -6.5 | · | ·
COc1cc2cncc(Cc3ccccc3)c2cc1O | 21.9* | i | -196.3 | -239.8 | -400.9 | 16.9* | 20.5*
CCC(=O)NC(=S)Nc1cccc(NC(=O)c2ccccc2C)c1 | -0.2 | 11.0 | 2.9 | 3.8 | -0.5 | · | ·
COC(=O)[C@]1(CNC(=O)C(C)(C)C)CC(=O)N(C)[C@@H]1c1ccccc1 | 0.0 | -3.0 | -3.8 | 1.7 | -3.7 | · | ·
CC(C)Cn1c(N)c(C(=O)NCC2CCCO2)c2nc3ccccc3nc21 (stereo not drawn) | -27.6 | i | i | i | i | · | ·
COc1ccc([C@H]2OC(=O)C[C@H]2C(=O)N2CCN(c3ccccc3C(F)(F)F)CC2)cc1OC | 0.3 | -2.8 | -0.9 | 2.6 | 1.8 | · | ·
CCN(CC)C(=O)c1cc2c(=O)n3ccccc3nc2s1 | 64* | i | i | i | i | 64* | 82*
